Inconclusive results are not listed. The source made the active and inactive calls. Calls come from the whole dose curve; as a rule, active = well fitted inhibition curve with a large enough effect in the signal ratio in the repeat runs (not every such curve was filed as active); inconclusive = weak or mixed curves, or effect the other way; inactive = no such curve, though single readings can be large or run the other way; the % refers to the signal ratio.
Molecular target: Peroxisome proliferator-activated receptor delta (Homo sapiens) (UniProt Q03181)
Test: qHTS assay to identify small molecule antagonists of the peroxisome proliferator-activated receptor delta (PPARd) signaling pathway (AID 743215);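 note: cells stimulated with agonist L165041 at 300 nM final during compound exposure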
Details: HEK293H PPARd-UAS-bla, beta-lactamase FRET ratio, antagonist, 17 h; series mostly up to 62 µM
Outline: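 PPARd-bla HEK293H cells (UAS-bla reporter) preincubated 5 h, then given compound plus 300 nM final L165041 agonist for 17 h at 37 C. Beta-lactamase activity read by LiveBLAzer B/G FRET substrate fluorescence after 2 h at room temperature.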

Chain of Peroxisome proliferator-activated receptor delta (Homo sapiens) (Q03181 whole entry, looked up): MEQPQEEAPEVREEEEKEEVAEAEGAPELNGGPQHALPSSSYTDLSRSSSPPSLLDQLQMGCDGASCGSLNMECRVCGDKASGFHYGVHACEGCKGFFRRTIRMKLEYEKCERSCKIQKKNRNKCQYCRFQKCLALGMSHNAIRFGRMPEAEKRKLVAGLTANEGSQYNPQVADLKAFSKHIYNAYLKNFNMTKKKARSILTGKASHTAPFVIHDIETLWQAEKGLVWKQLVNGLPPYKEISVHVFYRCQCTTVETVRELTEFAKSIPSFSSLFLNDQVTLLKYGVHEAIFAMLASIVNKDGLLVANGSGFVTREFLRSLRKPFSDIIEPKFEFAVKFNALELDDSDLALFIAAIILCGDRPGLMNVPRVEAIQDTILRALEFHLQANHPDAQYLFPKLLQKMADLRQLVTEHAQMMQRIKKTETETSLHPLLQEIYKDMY

Row | SMILES | outcome
1 | Cc1cnc[nH]1 | inactive
2 | OC(Cn1cncn1)(c1ccc(F)cc1)c1ccccc1F (stereo not drawn) | inactive
3 | CC(=O)CC(c1ccc(Cl)cc1)c1c(O)c2ccccc2oc1=O (stereo not drawn) | inactive
4 | ClCC(Cl)Cl | inactive
5 | Oc1c(Cl)cccc1Cl | inactive
6 | CCC1(c2ccccc2)C(=O)NC(=O)NC1=O | inactive
7 | Fc1cc(Br)ccc1CBr | inactive
8 | O=NN1CCCCC1 | inactive
9 | CS(=O)(=O)c1cc(C(F)(F)F)ccc1C(=O)c1cnoc1C1CC1 | inactive
10 | O=[N+]([O-])c1cccc2c([N+](=O)[O-])cccc12 | inactive
11 | NC(=S)C(N)=S | inactive
12 | CCC(=O)C(CCN(C)C)(c1ccccc1)c1ccccc1 | inactive
13 | C[C@@H]1CN(C2CCC(C#N)(c3ccc(F)cc3)CC2)CC[C@]1(C(=O)O)c1ccccc1 (stereo partly drawn) | inactive
14 | O=[N+]([O-])c1cccc2cccnc12 | inactive
15 | CCOP(=O)(N=C1SCCS1)OCC | inactive
16 | CN1CCC(O)(c2ccc(F)cc2)C(C(=O)c2ccc(F)cc2)C1 (stereo not drawn) | inactive
17 | C[N+](=O)[O-] | inactive
18 | O=C1OC(c2ccc(O)c(S(=O)(=O)O)c2)(c2ccc(O)c(S(=O)(=O)O)c2)c2c(Br)c(Br)c(Br)c(Br)c21 | inactive
19 | O=[N+]([O-])c1cc(Cl)c(Cl)c(Cl)c1 | inactive

Row | SMILES | outcome
20 | CN(C)CCc1ccc(O)cc1 | inactive
21 | O=C(Oc1ccc(Br)cc1)N1CCN2CCC1CC2 | inactive
22 | CC(C)[N+](=O)[O-] | inactive
23 | C=C(C)CN(CC)c1c([N+](=O)[O-])cc(C(F)(F)F)cc1[N+](=O)[O-] | inactive
24 | NC(=O)c1cc([N+](=O)[O-])cc([N+](=O)[O-])c1 | inactive
25 | N#CC(Cl)(Cl)Cl | inactive
26 | CCCCc1c(C)nc(NCC)[nH]c1=O | inactive
27 | CCc1cc2c(s1)-n1c(C)nnc1CN=C2c1ccccc1Cl | inactive
28 | CCOP(=S)(OCC)SCSP(=S)(OCC)OCC | inactive
29 | C(CCOCC1CO1)COCC1CO1 (stereo not drawn) | inactive
30 | Nc1cc2c3c(c1)C(c1ccccc1)=N[C@@H](NC(=O)c1cccnc1)C(=O)N3CC2 | inactive
31 | CCOc1nc(C(Cl)(Cl)Cl)ns1 | inactive
32 | Cc1cc(C)c(C(=O)P(=O)(C(=O)c2c(C)cc(C)cc2C)c2ccccc2)c(C)c1 | inactive
33 | C[C@H]1CCC[C@H](O)CCCCCc2cc(O)cc(O)c2C(=O)O1 | inactive
34 | CCCSC(=O)N(CCC)CCC | inactive
35 | CCCCN(CCCCO)N=O | inactive
36 | N#CCNCC#N | inactive
37 | Cc1coc2c1CCC(C)C2 (stereo not drawn) | inactive
38 | CCOC(=O)NC(=S)Nc1ccccc1NC(=S)NC(=O)OCC | inactive
